Test [1] in a line: qHTS assay to identify small molecule antagonists of the thyroid receptor (TR) signaling pathway - cell viability counter screen (AID 743064). Further: nearly all actives have a fitted effect of over 50% in size. Summed up:
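Fluorescence from CellTiter-Fluor, added after 23.5 h exposure at 37 °C, reported viability of GH3.TRE-Luc cells co-treated with compound and 1 nM T3. Measured in the same wells as the luciferase TR readout.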

Test [2] deals with thyroid hormone receptor (rat, GH3 cells). Description: qHTS assay to identify small molecule agonists of the thyroid receptor (TR) signaling pathway (AID 743066; calls by dose curve). In general terms: qHTS replaces the single test concentration by a dilution series.
Test [3] concerns the target Estrogen receptor (Homo sapiens) (UniProt P03372). Description: qHTS assay to identify small molecule antagonists of the estrogen receptor alpha (ER-alpha) signaling pathway (AID 743069; active means well fitted curve in the direction sought with a large enough effect in the signal ratio in the repeat runs, not every such curve was filed as active; the % refers to the signal ratio). Summed up: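 Antagonist mode: compounds in DMSO were co-added with 17beta-estradiol to ER-alpha-bla HEK293 cells (2% charcoal-stripped serum) and left 18 h at 37C. Reporter inhibition was measured as FRET fluorescence after 2 h LiveBLAzer substrate at room temperature.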

The nature of test [4]: qHTS assay to identify small molecule antagonists of the estrogen receptor alpha (ER-alpha) signaling pathway - cell viability counter screen (AID 743074; calls by dose curve;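 further: HEK293 cells carrying ER-alpha-UAS-bla reporter stimulated with 17beta-estradiol; nearly all actives have a fitted effect of over 45% in size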).
Test [5] concerns the target Estrogen receptor (Homo sapiens) (UniProt P03372). The experiment in a line: qHTS assay to identify small molecule agonists of the estrogen receptor alpha (ER-alpha) signaling pathway (AID 743075; calls by dose curve;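 further: HEK293 GripTite cells with ER-alpha and UAS-driven beta-lactamase reporter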).
Test [6] has the same target. The experiment in a line: qHTS assay to identify small molecule agonists of the estrogen receptor alpha (ER-alpha) signaling pathway using the BG1 cell line (AID 743079). Further: nearly all actives have a fitted effect of over 20% in size. Further: potency means the concentration at half of the fitted maximal effect.
The nature of test [7]: qHTS assay to identify small molecule antagonists of the estrogen receptor alpha (ER-alpha) signaling pathway using the BG1 cell line (AID 743080; calls by dose curve;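 further: BG1 cells stimulated with 17beta-estradiol alongside compound; series mostly up to about 70 µM; nearly all actives have a fitted effect of over 25% in size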). Summed up:
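Endogenous full-length ER-alpha in BG1-Luc-4E2 cells drives a stably integrated 4×ERE luciferase gene; compounds were tested against 17beta-estradiol over 21.5 h, with luminescence and multiplexed viability fluorescence recorded.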

Test [8] is described as follows: qHTS assay to identify small molecule antagonists of the estrogen receptor alpha (ER-alpha) signaling pathway using the BG1 cell line - cell viability counter screen (AID 743081).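 Further: compound given together with 17beta-estradiol as the ER stimulus; series mostly up to about 70 µM; nearly all actives have a fitted effect of over 45% in size.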
Test [9] deals with Aromatase (Homo sapiens) (UniProt P11511). Description: qHTS assay to identify aromatase inhibitors (AID 743083). Further: series mostly up to about 70 µM; nearly all actives have a fitted effect of over 55% in size.
Aromatase (Homo sapiens), sequence (P11511 whole entry, looked up): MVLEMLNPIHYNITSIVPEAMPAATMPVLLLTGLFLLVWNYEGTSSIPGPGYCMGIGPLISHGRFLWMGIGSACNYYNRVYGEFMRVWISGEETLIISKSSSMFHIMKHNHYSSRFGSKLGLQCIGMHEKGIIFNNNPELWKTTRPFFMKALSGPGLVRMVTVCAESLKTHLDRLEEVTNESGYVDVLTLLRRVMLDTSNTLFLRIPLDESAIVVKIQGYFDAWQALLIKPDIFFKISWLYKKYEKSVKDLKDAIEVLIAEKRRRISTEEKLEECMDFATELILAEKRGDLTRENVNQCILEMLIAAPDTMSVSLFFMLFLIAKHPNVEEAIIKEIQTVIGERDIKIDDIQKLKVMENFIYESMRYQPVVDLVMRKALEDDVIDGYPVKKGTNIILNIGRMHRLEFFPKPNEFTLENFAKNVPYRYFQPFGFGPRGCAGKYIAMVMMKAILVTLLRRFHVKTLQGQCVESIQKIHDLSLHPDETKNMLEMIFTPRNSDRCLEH
Test [10] is described as follows: qHTS assay to identify aromatase inhibitors - cell viability counter screen (AID 743084).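 Further: cells stimulated with testosterone during compound exposure; nearly all actives have a fitted effect of over 55% in size.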
Test [11] concerns the target Aryl hydrocarbon receptor (Homo sapiens) (UniProt P35869). Description: qHTS assay to identify small molecule that activate the aryl hydrocarbon receptor (AhR) signaling pathway (AID 743085).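 Further: HG2L7.5c1 human HepG2 liver cells with stably integrated DRE-driven firefly reporter; series mostly up to about 70 µM; nearly all actives have a fitted effect of over 15% in size.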 Summed up: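 Cell line HG2L7.5c1 (human hepatoma, 20× DRE-luc). Plated, 5 h 37C, compound/DMSO added, 24 h 37C. CellTiter-Fluor 30 min 37C → fluorescence; then ONE-Glo 30 min RT → luminescence.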

Test [12] can be described thus: qHTS assay to identify small molecule that activate the aryl hydrocarbon receptor (AhR) signaling pathway - cell viability counter screen (AID 743086). Further: series mostly up to about 70 µM; nearly all actives have a fitted effect of over 45% in size. Summed up: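 Cytotoxicity counter screen: CellTiter-Fluor signal (30 min, 37 C) in 4000 HepG2 cells/well carrying the DRE-luciferase reporter, following 24 h compound exposure at 37 C.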
Test [13] addresses Peroxisome proliferator-activated receptor gamma (Homo sapiens) (UniProt P37231). Description: qHTS assay to identify small molecule agonists of the peroxisome proliferator-activated receptor gamma (PPARg) signaling pathway (AID 743094; active means well fitted activation curve with a large enough effect in the signal ratio in the repeat runs, not every such curve was filed as active; the % refers to the signal ratio). Summed up:
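Cell-based bla reporter, HEK293H background, PPARg-driven UAS. Pre-incubation 5 h, 37C, 5% CO2. Compound 17 h, 37C. Substrate 1 h RT; fluorescence.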

Test [14] shares this target. Description: qHTS assay to identify small molecule antagonists of the peroxisome proliferator-activated receptor gamma (PPARg) signaling pathway (AID 743191; calls by dose curve; further: series mostly up to about 63 µM; nearly all actives have a fitted effect of over 30% in size). Summed up:
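Beta-lactamase reporter under UAS control in HEK293H PPARg-bla cells; compound treatment 17 h at 37C. Read-out: fluorescence intensity after 1 h room-temperature incubation with LiveBLAzer B/G FRET substrate.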

Test [15] can be described thus: qHTS assay to identify small molecule antagonists of the peroxisome proliferator-activated receptor gamma (PPARg) signaling pathway - cell viability counter screen (AID 743194). Further: nearly all actives have a fitted effect of over 55% in size. Summed up:
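Viability was measured as CellTiter-Glo luminescence in GeneBLAzer PPARg UAS-bla HEK293H cells. These cells had been exposed 17 h at 37 C to compounds together with rosiglitazone at 50 nM final, with the beta-lactamase readout taken in the same wells.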

Test [16] is described as follows: qHTS assay for small molecule agonists of the antioxidant response element (ARE) signaling pathway (AID 743202; active means well fitted activation curve with a large enough effect in the signal ratio in the repeat runs, not every such curve was filed as active; the % refers to the signal ratio). Summed up:
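After 16 hours of compound treatment at 37 C, HepG2 cells with a stably integrated ARE-driven beta-lactamase reporter were loaded 2 hours at room temperature with LiveBLAzer B/G FRET substrate and fluorescence intensity measured.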

Test [17] in a line: qHTS assay for small molecule agonists of the antioxidant response element (ARE) signaling pathway - cell viability counter screen (AID 743203; calls by dose curve; further: nearly all actives have a fitted effect of over 55% in size). Summed up:
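Measured in the same wells as the beta-lactamase ARE reporter, this read-out is CellTiter-Glo luminescence from HepG2 ARE-bla cells given compounds for 16 hrs.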

A short description of test [18]: qHTS assay for small molecule activators of the heat shock response signaling pathway - cell viability counter screen (AID 743209). Further: nearly all actives have a fitted effect of over 50% in size. Summed up:
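Same-well multiplex: after 2.5 h room-temperature incubation with LiveBLAzer B/G substrate and fluorescence reading, CellTiter-Glo reagent was added to HSE-bla HeLa cells that had received compound for 5 h at 37 C; luminescence read after 30 min.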

Test [19] is described as follows: qHTS assay for small molecule activators of the heat shock response signaling pathway (AID 743210; active means well fitted activation curve with a large enough effect in the signal ratio in the repeat runs, with a control signal flat, not every such curve was filed as active; the % refers to the signal ratio; further: series mostly up to about 63 µM). Summed up: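 Compound exposure lasted 5 h at 37 C in HeLa cells carrying a heat-shock-element-driven beta-lactamase reporter. Read-out: fluorescence intensity after 2.5 h room-temperature loading with LiveBLAzer B/G FRET substrate.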
Test [20] in a line: qHTS assay to identify small molecule antagonists of the thyroid receptor (TR) signaling pathway (AID 743065). Summed up:
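Antagonism measured as loss of luciferase signal in GH3 cells stably carrying a TRE-luciferase reporter, co-treated with compound and T3 (1 nM final) for 23.5 h at 37 C. Viability was read in the same well by CellTiter-Fluor.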

Inconclusive results are not listed. The source made the active and inactive calls. Unless noted, the call rests on the fitted dose curve; in most records, active means well fitted curve in the direction sought with a large enough effect in the repeat runs; inconclusive means weak or mixed curves; inactive means no such curve, though single readings can be large; an effect the other way counts as inactive or inconclusive.

Aryl hydrocarbon receptor (Homo sapiens), sequence (P35869 whole entry, looked up): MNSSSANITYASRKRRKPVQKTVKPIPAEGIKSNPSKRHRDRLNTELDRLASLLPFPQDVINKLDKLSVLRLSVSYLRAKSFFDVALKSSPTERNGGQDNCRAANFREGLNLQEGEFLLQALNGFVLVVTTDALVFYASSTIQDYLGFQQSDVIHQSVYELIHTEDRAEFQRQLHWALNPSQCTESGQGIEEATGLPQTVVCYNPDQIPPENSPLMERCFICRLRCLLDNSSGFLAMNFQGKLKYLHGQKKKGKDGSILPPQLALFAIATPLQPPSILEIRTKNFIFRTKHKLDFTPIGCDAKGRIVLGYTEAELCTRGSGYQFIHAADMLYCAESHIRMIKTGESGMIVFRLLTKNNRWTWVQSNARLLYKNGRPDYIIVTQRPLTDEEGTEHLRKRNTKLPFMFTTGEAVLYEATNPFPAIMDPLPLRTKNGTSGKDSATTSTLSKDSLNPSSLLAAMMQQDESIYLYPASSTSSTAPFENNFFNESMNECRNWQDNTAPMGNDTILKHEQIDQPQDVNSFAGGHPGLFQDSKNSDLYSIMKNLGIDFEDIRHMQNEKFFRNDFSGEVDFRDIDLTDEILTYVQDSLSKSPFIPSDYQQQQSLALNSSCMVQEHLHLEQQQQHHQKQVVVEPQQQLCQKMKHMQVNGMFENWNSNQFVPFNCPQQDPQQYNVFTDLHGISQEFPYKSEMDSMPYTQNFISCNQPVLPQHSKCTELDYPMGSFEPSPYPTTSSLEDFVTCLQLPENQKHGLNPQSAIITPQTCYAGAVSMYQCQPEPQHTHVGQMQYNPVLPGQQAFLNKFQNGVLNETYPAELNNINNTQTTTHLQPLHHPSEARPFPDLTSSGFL
Peroxisome proliferator-activated receptor gamma (Homo sapiens), sequence (P37231 whole entry, looked up): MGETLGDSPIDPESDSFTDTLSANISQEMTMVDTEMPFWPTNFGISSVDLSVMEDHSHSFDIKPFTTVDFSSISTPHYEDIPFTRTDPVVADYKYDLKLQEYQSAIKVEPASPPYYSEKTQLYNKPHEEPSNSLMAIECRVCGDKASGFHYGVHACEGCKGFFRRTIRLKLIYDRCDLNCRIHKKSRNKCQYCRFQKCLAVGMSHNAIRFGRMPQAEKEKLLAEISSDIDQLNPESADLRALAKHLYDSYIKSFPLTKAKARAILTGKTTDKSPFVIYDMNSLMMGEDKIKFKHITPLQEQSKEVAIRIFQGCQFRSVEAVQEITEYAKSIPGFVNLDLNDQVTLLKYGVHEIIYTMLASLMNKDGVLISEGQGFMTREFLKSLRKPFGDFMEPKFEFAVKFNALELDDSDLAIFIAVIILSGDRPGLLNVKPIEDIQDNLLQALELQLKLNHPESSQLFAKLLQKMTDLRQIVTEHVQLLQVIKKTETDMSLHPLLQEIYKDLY
Estrogen receptor (Homo sapiens), sequence (P03372 whole entry, looked up): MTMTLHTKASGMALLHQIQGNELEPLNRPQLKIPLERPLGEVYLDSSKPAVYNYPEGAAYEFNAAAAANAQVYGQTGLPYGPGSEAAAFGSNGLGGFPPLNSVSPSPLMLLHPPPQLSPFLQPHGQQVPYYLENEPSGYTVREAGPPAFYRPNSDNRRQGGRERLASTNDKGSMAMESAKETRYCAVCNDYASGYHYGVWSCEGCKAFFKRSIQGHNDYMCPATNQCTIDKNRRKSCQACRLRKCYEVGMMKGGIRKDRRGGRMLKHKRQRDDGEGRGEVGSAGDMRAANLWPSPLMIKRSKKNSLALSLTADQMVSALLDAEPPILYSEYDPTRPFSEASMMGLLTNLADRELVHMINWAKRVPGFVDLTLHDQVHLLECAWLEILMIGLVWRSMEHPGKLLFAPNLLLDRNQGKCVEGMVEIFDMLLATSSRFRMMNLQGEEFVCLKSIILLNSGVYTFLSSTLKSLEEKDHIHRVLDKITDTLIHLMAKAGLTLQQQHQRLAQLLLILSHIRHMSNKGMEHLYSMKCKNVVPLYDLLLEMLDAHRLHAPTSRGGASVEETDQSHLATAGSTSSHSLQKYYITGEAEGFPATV

As to `CC(C)(O)c1ccccc1`, the Potency result in [1], in test [2], in [3], in test [5], in test [6] and in test [7] was “inactive” in each case. For the same compound, the Potency result in test [9], in [10], in test [11], in test [12], in [15] and in test [16] was “inactive” each time. Moreover, the compound was called inactive in [4], in test [8], in [13], in test [14], in test [17] and in test [18]. In addition, the compound was classed as inactive in test [19].

Regarding `CCCCCN(CCCCC)C(=O)C(CCC(=O)O)NC(=O)c1ccc(Cl)c(Cl)c1` (stereo unspecified), the Potency entry in test [1], in test [20], in test [2], in test [5], in test [7] and in test [9] was “inactive” in each case. The Potency result in [10], in test [11], in test [12] and in [15] was “inactive” in each case. The call in test [4], in test [8], in test [17] and in [18] was inactive.

Turning to `OC1OC[C@@H](O)[C@H](O)[C@H]1O` (stereo partly specified), the Potency entry in [1], in test [20], in test [2], in [9], in [10] and in test [11] was “inactive” each time. Moreover, the Potency result in test [12], in test [15] and in test [16] was “inactive” in each case. Further, the call in test [8], in [14], in test [17], in test [18] and in [19] was inactive.

As for `COc1cc(O)cc(O)c1`, the Potency entry in [1], in test [20], in test [2], in [7], in [9] and in [10] was “inactive” each time. For the same compound, the Potency result in test [12] and in test [15] was “inactive” each time. For the same compound, the compound was classed as inactive in [4], in test [8], in test [13], in test [14], in test [17] and in test [18].

`NC(CS)C(=O)O` (stereo unspecified): the Potency entry in test [1], in test [20], in test [2], in test [9], in test [10] and in test [11] was “inactive” in each case. The Potency entry in [12] and in test [15] was “inactive” each time. In addition, the outcome in test [4], in test [13], in test [14], in test [17], in test [18] and in test [19] was inactive.

In the case of `C=CC(=O)OCCCCCC`, the Potency entry in [1], in [20], in test [2], in test [9], in test [10] and in test [11] was “inactive” throughout. Also, the Potency entry in [12] and in [16] was “inactive” each time. Also, the call in [4], in [8], in [17], in test [18] and in [19] was inactive.

Regarding `Oc1ccc2c(c1)OC[C@@H](N1CCC(O)(c3ccc(F)cc3)CC1)[C@H]2O`, the Potency entry in test [1], in test [20], in [5], in test [9], in test [10] and in test [12] was “inactive” each time. For the same compound, the Potency result in [15] is “inactive”. The compound was classed as inactive in test [4], in test [8], in [13], in [14], in [17] and in test [18]. The outcome in test [19] was inactive. Moreover, the Potency in test [6] was 9.44 µM (active).

Consider `Cc1ccc(N)cc1[N+](=O)[O-]`, for which the Potency result in [1], in test [20], in test [2], in test [10], in [12] and in [15] was “inactive” in each case. The Potency entry in [16] was “inactive”. Further, the result in test [4], in test [8], in test [14], in test [17], in test [18] and in test [19] was inactive.

Regarding `C=CCSCC1Nc2cc(Cl)c(S(N)(=O)=O)cc2S(=O)(=O)N1` (stereo unspecified), the Potency result in test [1], in [20], in test [2], in test [9], in test [10] and in test [11] was “inactive” each time. The Potency result in test [12], in [15] and in [16] was “inactive” throughout. Besides, the compound was called inactive in test [4], in test [8], in test [13], in [14], in test [17] and in test [18]. Also, the call in test [19] was inactive.

As to `CCCCCCCCCCC1CO1` (stereo unspecified), the Potency entry in test [1], in [20], in test [2], in test [9], in test [10] and in test [11] was “inactive” throughout. The Potency entry in [12] and in test [15] was “inactive” in each case. Also, the call in [4], in test [8], in test [14], in test [17], in test [18] and in [19] was inactive.

`CC(C=O)Cc1ccc(C(C)C)cc1` (stereo unspecified): the Potency result in [1], in test [20], in [2], in test [9], in test [10] and in [11] was “inactive” in each case. For the same compound, the Potency result in test [12], in test [15] and in test [16] was “inactive” throughout. Also, the compound was called inactive in [4], in test [8], in test [13], in test [14], in [17] and in [18]. In test [19], the result was inactive.

As for `OCC(O)[C@@H](O)[C@H](O)[C@H](O)CO[C@H]1O[C@H](CO)[C@@H](O)[C@H](O)[C@H]1O` (stereo partly specified), the Potency result in [1], in test [20], in [2], in test [9], in [10] and in test [11] was “inactive” throughout. Also, the Potency result in [12], in [15] and in test [16] was “inactive” in each case. Further, the compound was classed as inactive in [4], in test [8], in test [13], in test [17], in test [18] and in [19].

For `N#CC1(O)CCCCC1`, the Potency entry in [1], in test [20], in [2], in test [10], in [11] and in [12] was “inactive” each time. For the same compound, the Potency result in [16] is “inactive”. For the same compound, the compound was called inactive in test [4], in [8], in test [13], in [14], in test [17] and in [18]. In addition, the compound was called inactive in [19].

The record behind these values is PubChem BioAssay (Tox21).
